CHO-K1 Ca antag: M1 antagonist counterscreen hit in parental CHO-K1 cells; ATP-induced calcium, Fluo-8 fluorescence; inhibition, % at 3 µM; 360,000 compounds, 0.6% hits;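 active means inhibition above a per-plate cutoff, the plate's mean sample inhibition plus 3 SD, cut at about 24% in these data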;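 further: 0% = DMSO plus EC80 ATP and 100% = DMSO alone without ATP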
M1 antag: antagonists of human M1 muscarinic receptor. CHO-K1 hM1, Fluo-8 calcium fluorescence, ACh EC80 antagonist. 360,000 compounds, 1.3% hits. inhibition, % at 3 µM. P11229;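 active means percent inhibition above its own plate's cutoff, namely the mean of that plate's compound wells plus 3 SD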;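 further: peak over basal fluorescence ratio during 140 s after agonist addition; 0% = ACh EC80 plus DMSO and 100% = DMSO alone without agonist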
Target sequence (P11229 whole entry, looked up): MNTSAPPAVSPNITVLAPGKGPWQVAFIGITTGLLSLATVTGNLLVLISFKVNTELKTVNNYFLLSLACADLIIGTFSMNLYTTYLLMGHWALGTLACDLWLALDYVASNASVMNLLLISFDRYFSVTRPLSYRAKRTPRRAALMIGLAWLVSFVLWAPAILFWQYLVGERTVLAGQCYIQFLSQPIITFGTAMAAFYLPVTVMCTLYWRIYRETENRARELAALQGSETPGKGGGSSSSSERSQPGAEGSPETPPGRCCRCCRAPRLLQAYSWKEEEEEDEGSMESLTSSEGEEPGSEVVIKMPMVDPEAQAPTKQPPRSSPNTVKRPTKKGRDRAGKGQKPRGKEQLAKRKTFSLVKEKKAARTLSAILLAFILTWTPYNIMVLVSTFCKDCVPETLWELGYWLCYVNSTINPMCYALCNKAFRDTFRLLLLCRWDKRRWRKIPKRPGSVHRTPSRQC
M1 PAM: potentiates human M1 receptor response to acetylcholine; CHO-K1 hM1, Fluo-8 calcium fluorescence, ACh EC20; 0% = ACh EC20, 100% = maximal ACh; AID 588819; 360,000 compounds, 0.088% hits; activation, % at 3 µM; in the data active means activation above about 19%, passing the limit was not always enough
CHO-K1 Ca ag: M1 agonist counterscreen hit in parental CHO-K1 cells. Fluo-8 calcium fluorescence; scaled to maximal ATP response, vehicle zero. activation, % at 3 µM. 360,000 compounds, 0.48% hits; in the data active means activation above about 15%;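 further: untransfected CHO-K1 host cells lacking M1 receptor as counterscreen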
CHO-K1 Ca PAM: M1 PAM counterscreen hit in parental CHO-K1 cells; ATP EC20, Fluo-8 calcium fluorescence; 0% at ATP EC20, 100% at ATP max; activation, % at 3 µM; 360,000 compounds, 0.02% hits;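 active means activation above the run cutoff, the mean activation of all test compounds plus 3 SD, cut at about 40% in these data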;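 further: peak over basal fluorescence ratio in a 140 s read after ATP addition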
CHRM1 agonist: agonists of human M1 muscarinic receptor; CHO-K1 hM1, Fluo-8 calcium fluorescence, agonist mode; 0% DMSO, 100% acetylcholine EC100; AID 588814; activation, % at 3 µM; 360,000 compounds, 0.33% hits;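 active means activation above the run's mean compound activation plus 3 SD, cut at about 16% in these data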;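 further: peak over basal fluorescence ratio within a 140 s kinetic read after compound addition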
* marks the source's active call; other numbers are inactive results. In the library only some 2.4% were active in any assay of this set; here they are far more common.

SMILES | CHO-K1 Ca antag | M1 antag | M1 PAM | CHO-K1 Ca ag | CHO-K1 Ca PAM | CHRM1 agonist
COc1ccc(OCC(=O)Nc2ccc3c(c2)nc(CCN2CCN(c4ccccn4)CC2)n3C)cc1 | 4 | 64* | -29 | 5 | 2 | -3
COC(=O)CCCCCCCCCCN1CCCCC1 | -4 | 27* | -24 | 2 | 16 | -8
O=C(Nc1ccc(N2CCOCC2)cc1)c1ccc(Cl)c(S(=O)(=O)N2CCCCC2)c1 | -6 | -2 | -7 | 4 | -10 | 0
COc1ccc(C(=O)c2sc(Nc3ccccc3)nc2N)cc1 | -18 | -17 | 12 | 2 | 32 | 2
Nc1ncnc2c1ncn2C1CCCO1 (stereo not drawn) | -1 | -17 | -11 | 0 | 0 | 20*
Cc1ccc(NC(=O)CN2CCc3cc4c(cc3C2C)OCCCO4)cc1 (stereo not drawn) | -1 | 53* | -22 | 5 | 1 | -4
COc1ccc(CNC(=O)CN2CCN(C(c3ccccc3)c3ccccc3)CC2)cc1 | -5 | 34* | -19 | 0 | -5 | -6
CCCCCNCC(=O)Nc1cccc(C(=O)Nc2cccc(C(F)(F)F)c2)c1 | 7 | 14 | 3 | 24* | -8 | 9
O=C(NC1CCCCCCC1)c1cc(COc2ccc3ncccc3c2)on1 | 29* | 49* | -18 | 11 | 2 | -5
CCN(CC)CCCNc1nc2ccccc2c2[nH]c3ccc(OC)cc3c12 | -2 | -8 | -1 | 0 | -21 | -8
Cc1ccc2nc(-c3ccccc3C)oc(=O)c2c1 | -4 | -18 | 12 | 0 | -3 | -2
O=C(NC(=S)Nc1ccc(Cl)cn1)C(c1ccccc1)c1ccccc1 | -14 | 0 | -3 | 0 | 0 | -5
Cc1cc2ccccc2n1CCNCc1c(C(=O)N2CCOCC2)nc2ccccn12 | 24* | -14 | 3 | 11 | 12 | -1
Cc1cc(NC(=O)CSC2=NS(=O)(=O)c3ccccc3N2)no1 | -11 | -6 | 4 | 1 | -18 | -1
COc1cccc(CN(C)C(=O)/C=C/c2ccc(S(=O)(=O)N3CCCCCC3)cc2)c1 | 2 | 7 | -2 | 4 | 1 | -4
COc1ccc(NC(=S)N2CCN(C(c3ccccc3)c3ccccc3)CC2)cc1OC | 5 | 38* | -25 | 0 | 2 | -8
O=C1/C(=C\c2cc([N+](=O)[O-])ccc2O)SC(=S)N1Cc1ccc(Cl)cc1 | 7 | 36* | -13 | 7 | -6 | 23*
CC(CCc1ccc(O)cc1)NCCC(c1ccccc1)c1ccccc1 (stereo not drawn) | 2 | 45* | -26 | 2 | -15 | -5
CC(C)(C#CCN1CCCCC1)OCCOC(c1ccccc1)c1ccccc1 | -10 | 99* | -26 | 0 | 8 | -9
Cc1ccc(S(=O)(=O)N2CCOCC2)cc1C(=O)NC1=NCCS1 | -7 | -2 | 0 | 1 | 1 | -5
Cc1cc(C(=O)NC2CCCc3c2cnn3-c2cccc(C)c2C)n(C)n1 (stereo not drawn) | 30* | 34* | -7 | 13 | -20 | 3
COc1cccc(N2CCN(C(=S)NCc3ccco3)CC2)c1 | 26* | 1 | 12 | 0 | -3 | -1
CCCCN1Cc2ccccc2Oc2cc(Br)ccc2S1(=O)=O | -27 | -16 | 26* | 0 | 12 | 31*
COc1ccc(NS(=O)(=O)c2cccc(C(=O)NCCCN3CCOCC3)c2)cc1 | -8 | -5 | 1 | 1 | 21 | 1
CCOC(=O)c1[nH]ncc1CN1CCCC(C(=O)c2ccc(C(C)(C)C)cc2)C1 (stereo not drawn) | -6 | 38* | -10 | 1 | -7 | -6
SMILES | CHO-K1 Ca antag | M1 antag | M1 PAM | CHO-K1 Ca ag | CHO-K1 Ca PAM | CHRM1 agonist
COc1cccc(-c2ccc3nccn3c2)c1 | 28* | 23 | -9 | 0 | -14 | -9
O=C(Nc1ccccc1C(F)(F)F)C1CCN(C(=O)Cc2ccccc2)CC1 | -9 | -2 | 5 | 1 | -6 | -1
CC1=C(C(N)=O)C(c2ccccc2[N+](=O)[O-])n2ncnc2N1 (stereo not drawn) | -4 | -20 | 14 | 2 | 14 | 0
COC(=O)CCC(=O)OC1(C)C(=O)C=C2C=C(C3CC3)N(CCCCO)C=C2C1=O (stereo not drawn) | -4 | -7 | 6 | 0 | 5 | -4
Cc1ncc(CO)c2cc(S(=O)(=O)c3ccc(F)cc3)c(=O)oc12 | -13 | 23* | -13 | 0 | 5 | -1
N#CC1=C(N)OC2=C(C(=O)CC(c3ccccc3)C2)C1c1ccc2c(c1)OCO2 (stereo not drawn) | -9 | 62* | -26 | 0 | 21 | -13
FC(F)(F)c1nnc2c(Sc3ccc(Cl)cc3)nc3ccccc3n12 | 39* | 9 | -2 | 0 | -9 | -3
O=C(NCc1ccncc1)C(=O)NCC1OCCCN1S(=O)(=O)c1cc(F)ccc1F (stereo not drawn) | 5 | 6 | -2 | 0 | -18 | -4
CC1CCN(c2ccc3c(c2)S(=O)(=O)c2cccc(C(=O)NCc4ccc(F)cc4)c2C3=O)CC1 | -12 | -4 | 6 | 3 | 17 | -2
Cc1ccc(C)c(OCCn2cc(C(=O)O)c3ccccc32)c1 | -7 | 0 | -5 | 5 | 14 | -1
O=[N+]([O-])c1ccc(N/N=C/C=C/c2ccco2)cc1 | 19 | 35 | -14 | 21* | -4 | 12
COc1ccc(-c2nnc(SCC(=O)Nc3ccccc3)n2C)cc1 | 12 | 13* | -14 | -1 | -7 | -8
CC1(C)C(=O)Nc2ccccc2N1C(=O)COC(=O)CSc1ccc(Cl)cc1 | -10 | -4 | 2 | 2 | -5 | -4
CN1CC(=O)N(CC(=O)Nc2ccc(OCc3ccccc3)cc2)C1=O | -8 | -8 | 7 | 0 | 10 | -7
COc1ccc(-n2c(-c3ccccc3)nc(=S)c3c2CCCC3)cc1 | -5 | -28 | 6 | 4 | 17 | -1
O=C(CN1CCC(NC(=O)c2ccccc2F)CC1)Nc1ccc2c(c1)OCCO2 | 7 | -2 | 4 | 16* | 9 | -7
Cc1oc(C(C)(C)C)cc1C(=O)NCc1ccc2c(c1)OCO2 | -2 | -7 | 2 | 4 | 12 | -2
NC(=O)NN=C1CCN2CCCc3cccc1c32 | -9 | -6 | 6 | 1 | 13 | -4
O=C(COC(=O)c1cc(=O)[nH]c(=O)[nH]1)Nc1ccccc1F | 1 | -14 | 11 | 0 | -11 | -2
COc1ccc(NS(=O)(=O)c2ccc(C(=O)N(C)Cc3cccs3)cc2)cc1 | -8 | 2 | -7 | 20* | -1 | 25*

Screening data deposited in PubChem BioAssay by The Scripps Research Institute Molecular Screening Center.
